Source: the antibiotic and cytotoxicity screens of Wong et al. (2023)
Hit rate of the full screen: of about 39,000 compounds, about 500 (1.3%) were called active. Only a selection was taken, and actives are over-represented in it overall.

What follows are compounds tested on S. aureus RN4220 (assay: growth inhibition call (relative growth <= 0.2)). Details: 50 µM.
For `COc1ccc(NC(=O)N(C)C[C@H]2OCCCC[C@H](C)Oc3ccc(NS(=O)(=O)c4ccc(F)cc4)cc3C(=O)N([C@@H](C)CO)C[C@H]2C)cc1`, the growth inhibition call was “inactive”. With `COc1ccc(CN(C)C[C@@H]2Oc3ccc(NC(=O)Nc4ccc(C(F)(F)F)cc4)cc3C(=O)N([C@@H](C)CO)C[C@@H]2C)cc1` the growth inhibition call was “inactive”. `C[C@@H]1CN([C@@H](C)CO)C(=O)Cc2cc(NC(=O)c3ccncc3)ccc2O[C@@H]1CN(C)S(=O)(=O)c1ccc(F)cc1` was tested, and the growth inhibition call was “inactive”. For `C[C@@H]1CCCCO[C@@H](CN(C)Cc2ccncc2)[C@@H](C)CN([C@@H](C)CO)C(=O)c2cc(NC(=O)Nc3ccc4c(c3)OCO4)ccc2O1`, the growth inhibition call was “inactive”. In the case of `CN[C@H]1CC[C@@H](c2ccc(Cl)c(Cl)c2)c2ccccc21`, the growth inhibition call is reported as “inactive”. With `C[C@H]1CCCCO[C@@H](CN(C)C(=O)Nc2ccc(C(F)(F)F)cc2)[C@@H](C)CN([C@@H](C)CO)C(=O)c2cc(NC(=O)NC3CCCCC3)ccc2O1` the growth inhibition call was “inactive”. For `C[C@@H]1CN([C@H](C)CO)C(=O)c2cc(NC(=O)CCCN(C)C)ccc2O[C@H]1CN(C)C(=O)Nc1ccccc1`, the growth inhibition call was “inactive”. In the case of `CNC1C(OC2C(OC3C(O)C(O)C(NC(=N)N)C(O)C3NC(=N)N)OC(C)C2(O)C=O)OC(CO)C(O)C1O.O=S(=O)(O)O` (centres undefined) [STREPTOMYCIN SULFATE [5mM; 10% aq DMSO + 5mM ethanolamine]], the growth inhibition call is reported as “active”. `C[n+]1ccn(C[C@@]2(C)[C@H](C(=O)O)N3C(=O)C[C@H]3S2(=O)=O)n1` was tested, and the growth inhibition call was “active”. For `C[C@@H]1CN([C@@H](C)CO)C(=O)c2cc(NC(=O)c3ccccc3)ccc2O[C@@H](C)CCCCO[C@@H]1CN(C)Cc1ccc(C(F)(F)F)cc1`, the growth inhibition call was “inactive”. With `Cn1cnc(CCNC(=O)C[C@@H]2CC[C@H]3[C@@H](COC[C@H](O)CN3C(=O)Nc3ccc(C(F)(F)F)cc3)O2)c1` the growth inhibition call was “inactive”. In the case of `Cc1ccc2sc(N(CCCN(C)C)C(=O)c3ccc(S(=O)(=O)N(C)Cc4ccccc4)cc3)nc2c1C`, the growth inhibition call is reported as “inactive”. In the case of `CO[C@@H]1[C@@H](O[C@@H]2O[C@H](C)[C@@H](O[C@H]3C[C@@](C)(O)[C@@H](O)[C@H](C)O3)[C@H](N(C)C)[C@H]2O)[C@@H](CC=O)C[C@@H](C)[C@@H](O[C@H]2CC[C@H](N(C)C)[C@@H](C)O2)/C=C/C=C/C[C@@H](C)OC(=O)C[C@H]1O`, the growth inhibition call is reported as “active”. With `COc1cccc(S(=O)(=O)N(C)C[C@H]2OCc3cnnn3CCCC(=O)N([C@@H](C)CO)C[C@@H]2C)c1` the growth inhibition call was “inactive”. With `CC1=C(C(=O)O)N2C(=O)C(NC(=O)C(N)c3ccccc3)C2SC1` (centres undefined) the growth inhibition call was “inactive”. For `Cn1cncc1[C@@](N)(c1ccc(Cl)cc1)c1ccc2c(c1)c(-c1cccc(Cl)c1)cc(=O)n2C`, the growth inhibition call was “active”. With `COc1cc(N2CCC(N3CCN(C)CC3)CC2)ccc1Nc1ncc(Cl)c(Nc2ccccc2S(=O)(=O)C(C)C)n1` the growth inhibition call was “inactive”. For `C[C@H]1CN([C@@H](C)CO)C(=O)Cc2cc(NS(=O)(=O)c3ccc(F)cc3)ccc2O[C@@H]1CN(C)C(=O)Nc1cccc2ccccc12`, the growth inhibition call was “inactive”. With `CC(=O)CC(c1ccccc1)c1c(O)c2ccccc2oc1=O` (centres undefined) the growth inhibition call was “inactive”. With `C[C@@H]1CCCCO[C@H](CN(C)C(=O)Nc2ccc(C(F)(F)F)cc2)[C@H](C)CN([C@@H](C)CO)C(=O)c2cc(NS(=O)(=O)c3cn(C)cn3)ccc2O1` the growth inhibition call was “inactive”. In the case of `CC(C)C[C@@H](N)C(=O)N[C@H]1C(=O)N[C@@H](CC(N)=O)C(=O)N[C@H]2C(=O)N[C@H]3C(=O)N[C@H](C(=O)N[C@H](C(=O)O)c4cc(O)cc(O)c4-c4cc3ccc4O)[C@H](O)c3ccc(c(Cl)c3)Oc3cc2cc(c3O[C@@H]2O[C@H](CO)[C@@H](O)[C@H](O)[C@H]2O[C@H]2C[C@](C)(N)[C@H](O)[C@H](C)O2)Oc2ccc(cc2Cl)[C@H]1O`, the growth inhibition call is reported as “active”. `O=C(Cn1ccc([N+](=O)[O-])n1)N1CCOCC1` was tested, and the growth inhibition call was “inactive”. For `C[C@H](CO)N1C[C@H](C)[C@H](CN(C)C(=O)Nc2ccc(C(F)(F)F)cc2)Oc2c(NC(=O)Nc3ccc(F)cc3)cccc2C1=O`, the growth inhibition call was “inactive”. With `O=C1OC(c2ccc(O)cc2)(c2ccc(O)cc2)c2ccccc21` the growth inhibition call was “inactive”. With `C[C@H](CO)N1C[C@H](C)[C@@H](CN(C)C(=O)Nc2ccc(C(F)(F)F)cc2)Oc2c(NS(C)(=O)=O)cccc2C1=O` the growth inhibition call was “inactive”. In the case of `COc1ccc(S(=O)(=O)Nc2ccc3c(c2)CC(=O)N([C@@H](C)CO)C[C@H](C)[C@H](CN(C)C(=O)Nc2c(C)noc2C)O3)cc1`, the growth inhibition call is reported as “inactive”. With `COc1cc(C2c3cc4c(cc3C(OC3OC5COC(C)OC5C(O)C3O)C3COC(=O)C23)OCO4)cc(OC)c1O` (centres undefined) the growth inhibition call was “inactive”. For `C[C@H](CO)N1C[C@H](C)[C@@H](CN(C)S(=O)(=O)c2cn(C)cn2)OCCCC[C@H](C)Oc2ccc(NS(=O)(=O)c3cn(C)cn3)cc2C1=O`, the growth inhibition call was “inactive”. With `C[C@H]1CN([C@@H](C)CO)C(=O)Cc2cc(NC(=O)Nc3ccc(F)cc3)ccc2O[C@H]1CN(C)S(=O)(=O)c1cn(C)cn1` the growth inhibition call was “inactive”. For `O=C(C[C@H]1CC[C@@H]2[C@H](COC[C@@H](O)CN2C(=O)Nc2cccc(Cl)c2)O1)NCCCN1CCOCC1`, the growth inhibition call was “active”. With `C[C@@H]1CN([C@@H](C)CO)C(=O)c2cc(NC(=O)Nc3ccc(F)cc3)ccc2O[C@@H](C)CCCCO[C@@H]1CN(C)Cc1ccccc1` the growth inhibition call was “inactive”. `OCC(O)C(O)C(O)C(O)CO` (centres undefined) was tested, and the growth inhibition call was “inactive”. For `COc1ccc(NC(=O)N(C)C[C@@H]2OCCCC[C@@H](C)Oc3ccc(NS(=O)(=O)c4ccccc4)cc3C(=O)N([C@@H](C)CO)C[C@@H]2C)cc1`, the growth inhibition call was “inactive”. With `CCC(=C/[C@H](C)C/C=C/C(C)=C/[C@@H](C)C(=O)[C@@H](C)[C@H](O)[C@@H](C)C/C(C)=C/C(=O)O)/C=C/[C@@H]1OC(=O)C=C[C@@H]1C` the growth inhibition call was “active”. `COc1ccccc1CNC(=O)C[C@H]1CC[C@@H]2[C@H](COC[C@@H](O)CN2C(=O)Nc2ccc(Cl)cc2)O1` was tested, and the growth inhibition call was “active”. `O=c1c2ccccc2oc2ccccc12` was tested, and the growth inhibition call was “inactive”. For `C[C@H]1CCCCO[C@H](CN(C)C)[C@@H](C)CN([C@@H](C)CO)C(=O)c2cc(NC(=O)CCCN(C)C)ccc2O1`, the growth inhibition call was “inactive”. With `CC(C)NC(=O)N(C)C[C@H]1Oc2ccc(NS(=O)(=O)c3ccc(F)cc3)cc2CC(=O)N([C@H](C)CO)C[C@H]1C` the growth inhibition call was “inactive”. `Cc1ccc(S(=O)(=O)Nc2ccc3c(c2)CC(=O)N([C@@H](C)CO)C[C@@H](C)[C@@H](CN(C)C(=O)Nc2ccc(C(F)(F)F)cc2)O3)cc1` was tested, and the growth inhibition call was “inactive”. For `COc1ccc(CNC(=O)C[C@@H]2CC[C@@H]3[C@H](COc4ccc(NC(=O)C5CC5)cc4C(=O)N3C)O2)cc1`, the growth inhibition call was “inactive”. For `COc1ccc(NC(=O)N(C)C[C@H]2Oc3ccc(NC(=O)C4CC4)cc3C(=O)N([C@@H](C)CO)C[C@@H]2C)cc1`, the growth inhibition call was “inactive”. In the case of `C[C@@H]1CCCCO[C@@H](CN(C)CC2CC2)[C@@H](C)CN([C@H](C)CO)C(=O)c2cc(NC(=O)Nc3ccc(C(F)(F)F)cc3)ccc2O1`, the growth inhibition call is reported as “inactive”. In the case of `CC(C)(C)OC(=O)C[C@@H]1CC=CC[C@@H](CC(=O)NCCO)C(=O)N[C@@H](Cc2ccccc2)COC1=O`, the growth inhibition call is reported as “inactive”. For `O=C1CCNc2cc3ccccc3cc21`, the growth inhibition call was “active”. In the case of `C[C@@H]1CN([C@@H](C)CO)S(=O)(=O)c2ccc(C#CCN(C)C)cc2O[C@@H]1CN(C)S(C)(=O)=O`, the growth inhibition call is reported as “inactive”. For `C=CCNC1=C2C[C@H](C)C[C@H](OC)[C@@H](O)[C@H](C)/C=C(\C)[C@H](OC(N)=O)[C@H](OC)/C=C/C=C(\C)C(=O)NC(=CC1=O)C2=O`, the growth inhibition call was “inactive”. In the case of `Cc1onc(C(=O)O)c1[N+](=O)[O-]`, the growth inhibition call is reported as “inactive”. With `C[C@H](CO)N1C[C@H](C)[C@H](CN(C)C(=O)Nc2ccc3c(c2)OCO3)Oc2c(NC(=O)Nc3ccc(C(F)(F)F)cc3)cccc2C1=O` the growth inhibition call was “active”. For `C[C@H]1CCCCO[C@H](CN(C)S(=O)(=O)c2ccc(F)cc2)[C@@H](C)CN([C@@H](C)CO)C(=O)c2cc(NC(=O)Nc3cccc4ccccc34)ccc2O1`, the growth inhibition call was “inactive”. In the case of `Clc1ccc(COC(Cn2ccnc2)c2ccc(Cl)cc2Cl)c(Cl)c1.O=[N+]([O-])O` (centres undefined), the growth inhibition call is reported as “inactive”. `COc1cc(NC(=O)c2cccc(-n3cc(NC(=O)Nc4cccc(C)c4)cn3)c2)cc(OC)c1OC` was tested, and the growth inhibition call was “inactive”. `Cc1ccc(S(=O)(=O)N(C)C[C@H]2OCCCC[C@@H](C)Oc3ccc(NC(=O)CCCCCC(=O)Nc4ccccc4N)cc3C(=O)N([C@H](C)CO)C[C@@H]2C)cc1` was tested, and the growth inhibition call was “inactive”. With `CC(C)NC(=O)N[C@@H]1C=C[C@H](CC(=O)O)O[C@H]1CO` the growth inhibition call was “inactive”. For `Cc1noc(C)c1S(=O)(=O)Nc1ccc2c(c1)C(=O)N([C@H](C)CO)C[C@@H](C)[C@H](CN(C)Cc1ccc3c(c1)OCO3)O2`, the growth inhibition call was “inactive”. With `CN1C(=O)c2cc(NC(=O)c3cccs3)ccc2OC[C@@H]2O[C@@H](CC(=O)NCCN3CCCCC3)CC[C@@H]21` the growth inhibition call was “inactive”. For `COc1ccc(S(=O)(=O)N(C)C[C@@H]2OCCCC[C@@H](C)Oc3ccc(NC(=O)Nc4c(C)noc4C)cc3C(=O)N([C@H](C)CO)C[C@H]2C)cc1`, the growth inhibition call was “inactive”. `C[C@@H]1CCCCO[C@@H](CN(C)Cc2ccncc2)[C@@H](C)CN([C@H](C)CO)C(=O)c2cc(NC(=O)Nc3ccc(F)cc3)ccc2O1` was tested, and the growth inhibition call was “inactive”. `CCNC(=O)C[C@H]1C=C[C@H](NC(=O)C2CC2)[C@H](CO)O1` was tested, and the growth inhibition call was “inactive”. `COc1ccc(S(=O)(=O)N(C)C[C@@H]2Oc3ccc(NC(=O)C4CC4)cc3CC(=O)N([C@@H](C)CO)C[C@H]2C)cc1` was tested, and the growth inhibition call was “inactive”. With `Cc1cc(-c2nnc(N)o2)nn1C` the growth inhibition call was “inactive”. For `O=C(C[C@@H]1CC[C@@H]2[C@H](COC[C@H](O)CN2C(=O)Nc2cccc(Cl)c2)O1)NCCCN1CCOCC1`, the growth inhibition call was “active”. In the case of `C=CC1=C(C(=O)O)N2C(=O)[C@@H](NC(=O)/C(=N\OCC(=O)O)c3csc(N)n3)[C@H]2SC1`, the growth inhibition call is reported as “active”. `C[C@@H]1CN([C@@H](C)CO)C(=O)c2cc(NC(=O)CCN3CCOCC3)ccc2O[C@H]1CN(C)S(=O)(=O)c1ccc(F)cc1` was tested, and the growth inhibition call was “inactive”. In the case of `C[C@@H]1CN([C@@H](C)CO)C(=O)Cc2cc(NC(=O)Cc3cn(C)c4ccccc34)ccc2O[C@H]1CN(C)Cc1ccc(Oc2ccccc2)cc1`, the growth inhibition call is reported as “inactive”.
